Laboratory results published in PubChem BioAssay (EPA / NIEHS).
Calls of active or inactive are those of the source. Rule for the calls: active = hit-call score of the fitted dose curve at least 0.9, where 1 is the maximum; inactive = score below 0.9.

read-out: Tumor necrosis factor receptor superfamily member 6 (Homo sapiens) (UniProt P25445); assay: LTEA_HepaRG_FAS: Life Technologies and Expression Analysis (LTEA) Assay for Fas cell surface death receptor (FAS) using HepaRG (AID 2283447); conditions: mRNA level, 48 h; actives raise or lower the signal
Method in brief: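 Differentiated human HepaRG cells, pre-cultured 48 h, were exposed in duplicate for 48 h to 8-point half-log concentrations (top 100 uM, 0.5% DMSO) in serum-free induction medium; FAS mRNA measured by qRT-PCR, normalized to ACTB/GAPDH/POLR2A, bidirectional fit versus DMSO.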

| SMILES | outcome | AC50 |
| --- | --- | --- |
| O=C=NCCCCCCN=C=O | inactive | – |
| CCN(Cc1cccnc1)C(=O)c1cccc(Cl)c1[C@]1(C)C(=O)N(Cc2ccc(OC)cc2OC)c2ccc(Cl)cc21 | – | 21.3 µM (active) |
| O=C(O)c1ccccc1C(=O)OCc1ccccc1 | inactive | – |
| CCOC(=O)O[C@H](C)OC(=O)c1ccc2c(c1)cc(C(=O)NC1CCN(C(C)C)CC1)n2Cc1cc(-c2ccc(Cl)s2)on1 | inactive | – |
| CCCCCc1ccc(N)cc1 | inactive | – |
| CN(C)C(=O)C1(N2CCCCC2)CCN(CC[C@@]2(c3ccc(Cl)c(Cl)c3)CN(C(=O)c3ccccc3)CCO2)CC1 | inactive | – |
| CC1(C)NC(=O)N(c2ccc([N+](=O)[O-])c(C(F)(F)F)c2)C1=O | inactive | – |
| CCN(Cc1cccc(S(=O)(=O)O)c1)c1ccc(C(=C2C=CC(=[N+](CC)Cc3cccc(S(=O)(=O)O)c3)C=C2)c2ccccc2S(=O)(=O)[O-])cc1 | inactive | – |
| Cc1ncc(CO)c(CO)c1O | inactive | – |
| CCCCCCCCCC(=O)O | inactive | – |
| NCc1cccc(C2CCN(C(=O)c3ccc(C#Cc4ccccc4F)o3)CC2)c1 | inactive | – |
| Cc1cccc2ccccc12 | inactive | – |
| CC(O)CC(C)(C)O (configuration not stated) | inactive | – |
| Cc1cc(F)ccc1-c1cc(N2CC[C@@H](O)[C@H]2CO)ncc1N(C)C(=O)C(C)(C)c1cc(C(F)(F)F)cc(C(F)(F)F)c1 | – | 71.7 µM (active) |
| CCCCCCCCCCCO | inactive | – |
| c1ccc2ccccc2c1 | inactive | – |
| CCO[Si](CCCNC(N)=O)(OCC)OCC | inactive | – |
| Cc1ccc(C(C)C)cc1 | inactive | – |
| c1ccc(C[n+]2cccc3ccccc32)cc1 | inactive | – |

| SMILES | outcome | AC50 |
| --- | --- | --- |
| O=C1O[C@H]([C@@H](O)CO)C(O)=C1O | inactive | – |
| CCCOC(=O)c1cc(O)c(O)c(O)c1 | inactive | – |
| CCCC(=O)OCCC(C)C | inactive | – |
| Oc1ccccc1 | inactive | – |
| Cc1cn([C@H]2C[C@H](N=[N+]=[N-])[C@@H](CO)O2)c(=O)[nH]c1=O | inactive | – |
| CC/C(=C(/CC)c1ccc(O)cc1)c1ccc(O)cc1 | – | 50 µM (active) |
| O=c1ccc2ccccc2o1 | inactive | – |
| COc1ccc2cc(S(=O)(=O)N[C@H](CC(=O)N[C@H](Cc3ccc(CN4[C@H](C)CCC[C@@H]4C)cc3)C(=O)N(C)C(C)C)c3ccc4c(c3)OCO4)ccc2c1 | – | 15.1 µM (active) |
| O=CCCCC=O | inactive | – |
| CN(C)c1ccc(C(=C2C=CC(=[N+](C)C)C=C2)c2ccc(N(C)C)cc2)cc1 | inactive | – |
| O=c1[nH]sc2ccccc12 | inactive | – |
| COc1cc(C(=O)NC2CCN(C)CC2)ccc1Nc1ncc2c(n1)N(C1CCCC1)CC(F)(F)C(=O)N2C | – | 9.78 µM (active) |
| Cc1occc1C(=O)Nc1ccc(C(=O)N2CCC(F)(F)/C(=C\C(=O)N3CCC(N4CCCCC4)CC3)c3ccccc32)cc1 | inactive | – |
| CC(C)(C)c1csc(-c2cc3cc(OCc4ccccc4CC(=O)O)ccc3o2)n1 | inactive | – |
| CC1=CC(=O)/C(=C(/C)O)C(=O)O1 | inactive | – |
| CC[C@@H]1C[C@H](N(Cc2cc(C(F)(F)F)cc(C(F)(F)F)c2)C(C)=O)c2cc(C(F)(F)F)ccc2N1C(=O)OC(C)C | inactive | – |
| CN(C[C@@H](CC[N+]12CCC(C3CCCCC3)(CC1)CC2)c1ccc(Cl)c(Cl)c1)C(=O)c1cc(C(F)(F)F)cc(C(F)(F)F)c1 | – | 93.8 µM (active) |
| O=C(O)c1ccccc1-n1cc(C(=O)O)c(=O)c2cc(Nc3c(F)cc(F)cc3Cl)c(Cl)cc21 | inactive | – |
